# Measurements as given in ChEMBL document CHEMBL3988442, “University of Dundee, Small-Polar-MMV Screening Library” (2021).
# The campaign covered roughly 69,000 compounds. About 30 (0.04%) showed an effect of 50% or more. For the sample, strong results were picked, then their nearest neighbours and some compounds at random.
# Target: T1, Histidine--tRNA ligase (Trypanosoma cruzi (strain CL Brener)) (UniProt Q4DA54)
# T1 sequence (whole entry): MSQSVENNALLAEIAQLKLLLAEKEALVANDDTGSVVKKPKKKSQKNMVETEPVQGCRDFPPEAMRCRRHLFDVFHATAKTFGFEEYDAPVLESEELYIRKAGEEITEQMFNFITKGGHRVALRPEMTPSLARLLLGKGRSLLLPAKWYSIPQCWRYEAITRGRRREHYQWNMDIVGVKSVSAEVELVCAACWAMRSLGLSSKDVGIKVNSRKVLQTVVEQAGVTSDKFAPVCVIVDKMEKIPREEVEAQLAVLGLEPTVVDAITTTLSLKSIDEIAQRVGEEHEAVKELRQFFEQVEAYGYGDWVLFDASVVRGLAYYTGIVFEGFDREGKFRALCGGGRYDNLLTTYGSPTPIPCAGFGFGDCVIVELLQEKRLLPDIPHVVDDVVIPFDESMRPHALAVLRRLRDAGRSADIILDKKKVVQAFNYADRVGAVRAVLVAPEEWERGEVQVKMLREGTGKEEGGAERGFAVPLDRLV
# Assay: Trypanosoma cruzi histidyl tRNA synthetase (Tc-HisRS)
# Type: functional
# Parameters: scale not given: direction of the effect not stated beside the values
# Conditions: 30 µM
row,SMILES,Percent Effect
1,Cc1nnc(NC(=O)NCc2ccoc2)s1,7.43%
2,CNc1cc(-c2ccccc2CN)c2cc[nH]c2n1,40.2%
3,CN(C)C(=O)[C@@H]1CCO[C@@H]2CCN(Cc3ccccc3)C[C@@H]21,5.88%
4,CCN1CCN(S(=O)(=O)N2CCc3ccccc3C2)[C@H]2CS(=O)(=O)C[C@H]21,1.32%
5,O=C(O)c1cncc(Cc2cccc(F)c2)c1,5.64%
6,COc1ccc(OC)c(C2CC(=O)Nc3nc(N4CCOCC4)sc32)c1 (centres undefined),75.8%
7,CCOC(=O)[C@]12CCCN(Cc3nccs3)C[C@H]1CN(S(C)(=O)=O)C2,6.45%
8,CCn1ncc(CN2C[C@@H]3CCCN3C[C@@H]2CCSC)c1C,8.99%
9,COC[C@@]12CCC[C@@H]1CN(C(=O)N1CCCC1)C2,5.03%
10,CC(C)NC(=O)[C@H]1C[C@@H]2[C@@H](C1)OCCN2Cc1cccs1,3.48%
11,Cc1ccc(N2CCCC3(COCCN(c4nccs4)C3)C2)nn1 (centres undefined),12.4%
12,O=C(c1ccc(F)cc1)N1C[C@@H]2COC[C@]2(COc2cccnc2)C1,8.47%
13,CC(C)(C)c1nc(CNC2CCCN(c3cccnn3)C2)no1 (centres undefined),0.595%
14,Cc1ccc(N2CCN(C(=O)CN3C[C@@H]4CC[C@H]3C4)CC2=O)cc1,6.47%
15,CCN(CC)c1ccc2ccc(C(=O)NC3CC3)cn12,36.8%
16,COCCN1C[C@@H]2CN(C(=O)[C@H]3CCCO3)C[C@@H]2C1=O,0%
17,CS(=O)(=O)N1C[C@H]2C[C@H](C(=O)N3CCOCC3)[C@@H](C1)O2,4.85%
18,COc1ccc(N2Cc3nc(N4CCCC4)ncc3C2=O)cc1Cl,-3.73%
19,CN(C)CCO[C@H]1CN(C(=O)c2ccc(C#N)cc2)[C@@H]2COC[C@H]12,15.7%
20,CCO[C@@H]1CC[C@H]2[C@H]1OCCN2CCOCc1ccccc1,4.12%
21,Cc1cnc(N2CC[C@@H]3OC(COCC(=O)N(C)C)CC[C@@H]32)nc1 (some centres undefined),-0.614%
22,CC(=O)N1CCO[C@@H]2CN(C(=O)c3ccc4ccccc4c3)CC[C@@H]2C1,-5.75%
23,CN(CC1CC1)c1ccc2ccc(C(=O)NCCc3ccccc3)cn12,51.4%
24,c1cnc(N2CCC3(CC2)CN(CC2CC2)c2ccccc23)nc1,66.2%
25,Cn1nc(Cn2ccnc2)c2c1CN(c1nccs1)C2,66.7%
26,COCCN(C)C(=O)Cn1cccc(OC)c1=O,3.31%
27,CN(Cc1cccs1)C1CCC[C@@H]2CN(C(=O)c3cccn3C)C[C@H]12 (some centres undefined),5.06%
28,c1ccc(CNc2ncc(CN3CCCN4CCC[C@H]4C3)cn2)cc1,48.1%
29,Cc1cnc(N2C[C@@H]3[C@@H](C2)OCC(=O)N3C)nc1,7.36%
